Rows were chosen to be rich in hits. Some 1.7% of all compounds tested hit in one or more screens of this group.
Vif inh: HIV Vif inhibition; HEK293T cells, Vif self-association by quenched fluorescence, imaging, 24 h; inhibition, % at 7.49 µM; hit rate 0.35% among 340,000; AID 602346; in the data active = inhibition above about 50%, passing the limit was not always enough
FGF22 binding-1: shifts melting point of recombinant human FGF22; AID 651658; hit rate 1.5% among 340,000; Q9HCT0; recombinant FGF22 thermal shift, SYPRO orange fluorescence; percent of sucrose octasulfate shift, DMSO zero; activity (Tm shift, normalised), % at 9.99 µM;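 active = mean Tm shift, scaled 0 neutral to 100 positive control, at about 1.3% or above, every replicate too, limit read from the data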
Target sequence (Q9HCT0 whole entry, looked up): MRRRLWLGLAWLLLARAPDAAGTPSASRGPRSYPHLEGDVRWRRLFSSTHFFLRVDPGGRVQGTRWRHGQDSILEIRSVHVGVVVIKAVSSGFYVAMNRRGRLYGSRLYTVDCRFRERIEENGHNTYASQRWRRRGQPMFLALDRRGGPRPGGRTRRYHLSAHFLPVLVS
CFTR F508del cor: correctors of CFTR F508del function in bronchial epithelial cells. AID 720511. CFBE cells, YFP halide quenching; stimulated with forskolin plus potentiator P3; % fluorescence drop versus neutral controls. hit rate 0.36% among 350,000. activity (quench increase), % at 7.58 µM;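 active = mean added fluorescence quench of at least 8% versus neutral control, with both replicates also reaching 8%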;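 note: cells transiently co-express mutant CFTR-F508del with the halide-sensitive YFP; corrector assay measuring rescue of mutant channel to the surface after 24 h compound exposure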
FGF22 binding-2: binds human FGF22 shifting its melting temperature. AID 720646. shares compounds with FGF22 binding-1. thermal shift activity, °C (ΔTm) at 38 µM. recombinant FGF22 thermal shift, SYPRO orange fluorescence. hit rate 2% among 1,000;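 active = fitted rise in melting shift crosses a set limit at or below the top valid dose tested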
TSA no protein: compound-only SYPRO artifact for FGF22 binders; shares compounds with FGF22 binding-1; compound-only SYPRO orange thermal shift counter-screen, no protein; AC50, µM (top dose mostly 38 µM); hit rate 2% among 1,000;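 active = rising signal whose fitted curve reaches the 0.54 level within the top valid dose, showing a melting point, actives reach about 13 µM in these data; inactive = the rest, including activity in the opposite direction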; note: value is where the raw curve crosses a fixed level and not half-maximal
Numbers without * were called inactive; i = inactive; x = no result given; [ ] = remark or other dose.

SMILES	Vif inh	FGF22 binding-1	CFTR F508del cor	FGF22 binding-2	TSA no protein
C/C=C/c1cnc2c(c1)C(=O)N([C@@H](C)CO)C[C@@H](C)[C@H](CN(C)S(=O)(=O)c1ccc(F)cc1)O2	x	0	0	x	x
CC1CN(C(=O)C(C)N2CCN(c3ccccc3Cl)CC2)CC(C)O1 (configuration not stated)	0	17*	-1	-0.014	i
CN(CC(=O)Nc1ccc(Cl)c(C(F)(F)F)c1)C(=O)C1CCCO1 (configuration not stated)	-2	0	-2	x	x
Cc1ccc(N2NC(=O)/C(=C/c3ccc(-c4ccc(Cl)c(C(=O)O)c4)o3)C2=O)cc1	0	0	x	x	x
COc1ccc(-c2ccccc2[C@H]2[C@@H](C#N)N(C(=O)C3CCCC3)[C@H]2CO)cc1	x	x	-1	x	x
O=S(=O)(N[C@H]1CC[C@@H](CCn2cc(-c3ccc(F)cc3)nn2)O[C@H]1CO)c1ccccc1F	x	0	-1	x	x
CNC[C@H]1Oc2c(NC(=O)NC(C)C)cccc2C(=O)N([C@H](C)CO)C[C@H]1C	x	0	3	x	x
N#C[C@H]1[C@H](c2ccc(C#Cc3ccc(F)cc3)cc2)[C@H](CO)N1C(=O)Cc1ccncc1	x	0	0	x	x
Cc1cc(C)cc(C(=O)NCC(=O)N2CCN(c3cccc(Cl)c3)CC2)c1	-9	37*	0	0.15	i
O=C(N[C@H]1CC[C@@H](CCNS(=O)(=O)c2ccc(F)cc2)O[C@H]1CO)c1ccccn1	x	1.4*	-2	0.003[42 µM]	i
C[C@@H]1CN([C@@H](C)CO)C(=O)c2cc(NS(=O)(=O)c3ccc(Cl)cc3)ccc2O[C@@H]1CN(C)S(=O)(=O)c1ccc(F)cc1	x	2.9*	2	0.18[42 µM]	i
Cc1ccc(S(=O)(=O)Nc2ccc3c(c2)C(=O)N([C@@H](C)CO)C[C@H](C)[C@@H](CN(C)S(=O)(=O)c2ccc(C)cc2)OCCCC[C@@H](C)O3)cc1	x	-1	2	x	x
O=S(=O)(Nc1cc(S(=O)(=O)N2CCOCC2)ccc1O)c1ccc2c(c1)OCCCO2	7	0	3	x	x
O=C(C[C@@H]1C=C[C@@H](NC(=O)NC2CCCCC2)[C@@H](CO)O1)NCc1ccc(F)cc1	x	0	-2	x	x
CC(C)N1CCC(N2CCN(CCCc3ccccc3)CC2CCO)CC1 (configuration not stated)	-6	0	x	x	x
O=C(C[C@@H]1C=C[C@H](NC(=O)c2ccccc2)[C@@H](CO)O1)NCCc1ccncc1	x	1	0	x	x
CC(=O)Nc1ccc2c(c1)C(=O)N(C)[C@H]1CC[C@H](CC(=O)NC3CCCCC3)O[C@@H]1CO2	x	0	-2	x	x
C[C@H]1CCCCO[C@@H](CN(C)S(=O)(=O)c2cccs2)[C@@H](C)CN([C@@H](C)CO)C(=O)c2cc(NS(=O)(=O)c3cn(C)cn3)ccc2O1	x	0	0	x	x
CO[C@@H]1CN(C)C(=O)c2cc(NC(=O)Nc3cccc(F)c3)ccc2OC[C@@H](C)NC[C@@H]1C	x	0	2	x	x
NCC[C@@H]1CC[C@@H](NC(=O)C2CC2)[C@@H](CO)O1	x	x	0	x	x
CCCCCCCCCCCCCCCC[n+]1cccc(C(=O)N(CC)CC)c1	19	0	5	x	x
Cc1noc(C)c1S(=O)(=O)Nc1ccc2c(c1)C(=O)N([C@H](C)CO)C[C@H](C)[C@@H](CN(C)S(=O)(=O)c1ccc(F)cc1)OCCCC[C@@H](C)O2	x	0	1	x	x
C[C@H]1CN([C@@H](C)CO)C(=O)c2cccc(NS(=O)(=O)c3ccc(Cl)cc3)c2O[C@@H]1CN(C)C(=O)Nc1ccc(F)cc1	x	0	0	x	x
COc1ccc(CCNS(=O)(=O)CCNC(=O)c2ccc3c(c2)OCO3)cc1	-8	11*	0	0.08	i
COc1cc(/C=N/NC(=O)c2cccc(NC(=O)c3ccccc3Cl)c2)ccc1O	10	0	0	x	x
SMILES	Vif inh	FGF22 binding-1	CFTR F508del cor	FGF22 binding-2	TSA no protein
NS(=O)(=O)c1cc(C(=O)NC2CCSc3ccccc32)ccc1Cl (configuration not stated)	8	1.8*	2	0.068	i
C[C@H]1CN([C@@H](C)CO)C(=O)c2cc(-c3ccc(F)cc3)cnc2O[C@H]1CN(C)C(=O)c1ccccc1F	x	0	-1	x	x
O=S(=O)(Nc1ccccc1OC(F)F)c1ccc(S(=O)(=O)N2CCCC2)cc1	-6	3.2*	2	-0.032	i
COCCn1c(-c2ccc(SC)cc2)nc2c1c(=O)[nH]c(=O)n2CC(C)C	-6	0	1	x	x
CC1CCN(S(=O)(=O)N2CCCC(C(=O)NCc3ccccc3Cl)C2)CC1 (configuration not stated)	-10	0	9.6*	x	x
Cc1cc(C(=O)N/N=C/c2cccnc2)c2ccccc2n1	3	0	-1	x	x
CCN(C(=O)CSc1nc2nc(C)cc(C)n2n1)C1CCS(=O)(=O)C1 (configuration not stated)	-2	0	2	x	x
COC(=O)C[C@H]1CC[C@@H]2[C@@H](COc3ccc(NS(C)(=O)=O)cc3C(=O)N2C)O1	x	0	1	x	x
O=c1ccc2cc(S(=O)(=O)Nc3ccc(Br)cc3)ccc2o1	-3	1.4*	1	-0.019	i
Oc1ccc(/C=N/N=C/c2ccc(O)c(O)c2)cc1O	72*	1.5*	-1	0.23	10µM*
C[C@@H]1CN([C@H](C)CO)C(=O)c2cc(C#C[C@@H](C)O)cnc2O[C@@H]1CN(C)Cc1ccccn1	x	0	2	x	x
OCCCNCc1ccc(Cl)cc1Cl	8	0	-6	x	x
COc1ccc(C)cc1NC(=O)C1CCN(S(=O)(=O)c2cccs2)CC1	-8	1.9*	1	0.011	i
COc1cccc(/C=C(\C#N)c2nc3ccccc3[nH]2)c1OCC(=O)O	4	0	-1	x	x
COc1cc(C)c2c(c1C=O)Oc1c(c(C)c(O)c3c1C(O)OC3=O)OC2=O (configuration not stated)	0	2.1*	3	0.067	i
Nc1ccc(S(=O)(=O)O)cn1	8	0	-6	x	x
CCOC(=O)c1c(NC(=O)/C=C\C(=O)O)sc(C)c1-c1ccccc1	2	43	2	x	x
O=c1oc(-c2ccc(O)c(O)c2)cc2cc(O)cc(O)c12	29	1.5*	-1	-0.15	i
O=C(NCc1ccc(Cl)cc1)c1n[nH]c([N+](=O)[O-])c1Cl	3	4.2*	-5	0.34	i
C[C@H]1CN([C@@H](C)CO)C(=O)c2cc(C3=CCCCC3)cnc2O[C@@H]1CN(C)C(=O)Nc1ccccc1	x	0	1	x	x
O=C(COc1ccc(S(=O)(=O)N2CCOCC2)cc1)Nc1cccc([N+](=O)[O-])c1	20	1	4	x	x
